From PubChem BioAssay (Tox21) come the findings set out here.

Values without a mark were called inactive. The source made the active and inactive calls. The call rests on the fitted dose curve.
On the % scale 0 is the no-effect control and ±100 the full control effect.

Sequence of Thyrotropin-releasing hormone receptor (Homo sapiens) (P34981 whole entry, looked up): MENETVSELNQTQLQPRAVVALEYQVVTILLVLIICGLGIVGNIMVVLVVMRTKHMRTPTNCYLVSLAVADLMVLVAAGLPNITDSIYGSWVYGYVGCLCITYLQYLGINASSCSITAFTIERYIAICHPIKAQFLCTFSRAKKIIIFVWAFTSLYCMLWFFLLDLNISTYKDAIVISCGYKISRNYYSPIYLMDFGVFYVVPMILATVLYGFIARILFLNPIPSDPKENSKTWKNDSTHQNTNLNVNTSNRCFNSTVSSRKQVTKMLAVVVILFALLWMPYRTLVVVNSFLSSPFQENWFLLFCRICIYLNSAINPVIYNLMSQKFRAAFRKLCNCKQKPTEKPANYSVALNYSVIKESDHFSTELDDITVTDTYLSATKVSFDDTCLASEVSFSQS

In this assay the target is Thyrotropin-releasing hormone receptor (Homo sapiens) (UniProt P34981). The experiment in a line: qHTS assay to identify small molecule agonists of the thyrotropin-releasing hormone receptor (TRHR) signaling pathway (AID 1346891).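 Further: HEK293 cells expressing TRHR with calcium dye readout.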 To be noted: TRHR-HEK293 calcium fluorescence, agonist mode; series mostly up to 57.6 µM. The text has this:
National Center for Advancing Translational Sciences [NCATS] NIH Chemical Genomics Center [NCGC] U.S. Environmental Protection Agency [EPA] National Institutes of Environmental Health Sciences [NIEHS] National Toxicology Program [NTP] Assay overview: Thyrotropin-releasing hormone (TRH) receptor (TRHR) is a G-protein-coupled receptor which binds the tripeptide thyrotropin releasing hormone. TRHR is found in the brain and, when bound by TRH, acts (through phospholipase C) to increase intracellular inositol trisphosphate. It plays a crucial role in the anterior pituitary where it controls the synthesis and secretion of thyroid stimulating hormone and prolactin. The TRHR-Hek293 assay is a cell-based assay, and it has the potential to screen G protein-coupled receptors. A compound/drug can either activate (agonist) or suppress (antagonist) GPCRs that can be monitored by levels of intracellular calcium. Using this assay, the Tox21 10K compound library was screened to identify potential TRHR agonists.
Assay Protocol Summary: The TRHR-Hek293 cells were dispensed at 1500cells/4uL/well in 1536-well black-clear bottom plates using a Multidrop dispenser. After the assay plates were incubated at a 37 C/5% CO2 incubator for 18 hours, 4 uL of Dye-Loading Solution was added to each well. The plates were incubated at 37 C for 2 hours. For agonist mode, 23 nL of compounds dissolved in DMSO, positive controls or DMSO only was transferred to the assay plate by a pin tool. The fluorescence intensity in the plates was measured using FDSS 7000EX kinetic plate reader for 3 min at 1 sec intervals. Each test compound was measured at 15 concentrations and in triplicates.
For `CCCCCCCCOS(=O)(=O)O`, the result was inactive. On the same count and under the same terms, next, `c1ccc2c(c1)ccc1c3ccccc3ccc21`: “inactive”. Still for that read-out and setting: next, `O=C(/N=N/C(=O)OCc1ccccc1)OCc1ccccc1`: “inactive”. Regarding `CC1(CO)CN(c2ccccc2)NC1=O` (stereo not given), the result was inactive.

`Cc1cc(Cl)c(C)cc1Cl`: the outcome was inactive. On the same count and under the same terms, next, `COc1nccnc1NS(=O)(=O)c1ccc(N)cc1`: “inactive”; `CCO[Si](CCCS)(OCC)OCC`: “inactive”; `CC/C=C\CC1=C(C)CCC1=O`: “inactive”. Same read-out and setting: the value for `Cc1cccc(OCC(O)CNC(C)(C)C)c1C` (stereo not given) was “inactive”; that for `Oc1ccccc1-c1nnco1` was “inactive”; that for `CC(C)(C)OC(=O)c1ccc(O)cc1` was “inactive”. Same read-out and setting: the value for `CCCCCCCCC1CCC(=O)O1` (stereo not given) was “inactive”; that for `CC(C)(C)c1n[nH]c(=S)n(N)c1=O` was “inactive”.

As for `OCCCCC(O)CO` (stereo not given), the outcome was inactive. Same read-out and setting: next, `C[C@@H](Oc1ccc(CNC(=O)c2cccnc2Oc2ccc3c(c2)OCO3)c(F)c1)C(=O)O`: “inactive”; `O=C(O)C(=O)Cc1ccccc1`: “inactive”; `CCOc1cc([N+](=O)[O-])c(OCC)cc1N1CCOCC1`: “inactive”. The same measure, in the same setting: the value for `CCOC(=O)[C@H](CCc1ccccc1)N[C@@H](C)C(=O)N1C(=O)N(C)C[C@H]1C(=O)O` was “inactive”; that for `CCCCCCCCCCl` was “inactive”; that for `CCC(C)NC(N)=O` (stereo not given) was “inactive”. In the case of `CCCCOC(=O)c1ccccc1`, the outcome was inactive. On the same count and under the same terms, next, `COc1ccc2c(c1)C(=O)N(CCc1ccc(S(=O)(=O)NC(=O)NC3CCCCC3)cc1)C(=O)C2(C)C`: “inactive”; `CC(C)CC(C)CC(C)CC(C)COC(=O)c1ccccc1C(=O)OCC(C)CC(C)CC(C)CC(C)C` (stereo not given): “inactive”; `O=C(CCNNC(=O)c1ccncc1)NCc1ccccc1`: “inactive”. In the case of `CC(=C(CCOC(=O)C(C)C)SSC(CCOC(=O)C(C)C)=C(C)N(C=O)Cc1cnc(C)nc1N)N(C=O)Cc1cnc(C)nc1N`, the outcome was inactive.

With `O=C(O)c1cc(Cl)cc([N+](=O)[O-])c1Cl`, the outcome was inactive. Same read-out and setting: the value for `CCN1CCc2nc(N)oc2CC1` was “inactive”; that for `C=CCCCCCCCCCCCC` was “inactive”; that for `Cc1ccc2c(c1)OCC(=O)CO2` was “inactive”. As for `CCC(CC)CO`, the outcome was inactive. For the compound `O=S(O)(O)=S`, the activation was 0.644% [at 5.23 µM]. Regarding `CC(S)C(=O)NCC(=O)O` (stereo not given), the outcome was inactive. The same measure, in the same setting: the value for `COc1ccc(C2CNC(=O)C2)cc1OC1CCCC1` (stereo not given) was “inactive”; that for `CC(C)CC(=O)O` was “inactive”; that for `c1ccc2nccnc2c1` was “inactive”. Take `O=C1c2ccccc2C(=O)c2cc(S(=O)(=O)O)ccc21`: the outcome was inactive. Still for that read-out and setting: next, `CC(C)NCC(O)COc1cccc2[nH]ccc12` (stereo not given): “inactive”. On to `CCN(C)C(=O)Oc1cccc([C@H](C)N(C)C)c1`, for which the result was inactive. For `CC(C)CCCCOC(=O)c1ccccc1C(=O)OCCCCC(C)C`, the outcome was inactive.

For `O=C(CS(=O)Cc1ccco1)NC/C=C\COc1cc(CN2CCCCC2)ccn1` (stereo not given), the result was inactive.
